Screens deposited in PubChem by National Center for Advancing Translational Sciences (NCATS).
Sampled rows, rich in hits. Any-hit rate of the full collection: about 19%.
IL1B secr inh: inhibitors of inflammasome signaling (IL-1 beta secretion); AID 743279; actives 4.7% (n = 360,000); activity change, % at 57.5 µM; THP-1 LPS/ATP IL-1B secretion, AlphaLISA, 16 h; hits give low values; in the data active = activity change below about -50%; inconclusive = mostly about -30% to -49%
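THP-1 cells pretreated 1 hr with compounds (up to 57.5 uM final), then stimulated with LPS (250 ng/mL final) plus ATP (1.25 mM final); secreted IL-1B measured by AlphaLISA after 16 hr, decreased signal indicating inhibition.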
Giardia kill: kills Giardia lamblia | actives 0.15% (n = 340,000) | activity change, % at 7.66 µM, hits read low | AID 540267 | Giardia lamblia trophozoite viability; in the data active = activity change below about -80%; inconclusive = between about -30% and that limit;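 note: parasites exposed to compound for two days anaerobically before the ATP read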
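Each well holds 100 Giardia trophozoites and compound. After two days (48 hrs) at 37 deg C in anaerobic conditions, ATP is quantified by luminescence.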
DT40 TDP1 CPT: DT40-hTDP1 cell growth loss with CPT; actives 12% (n = 420,000); chicken DT40 Tdp1-/-;hTDP1 cells + 20 nM CPT, ATP luminescence, 48 h; Potency, µM (top dose mostly 46.2 µM), for the others: top-dose activity change, negative = growth inhibition, most hits filed as inhibitors; note: potency is the fitted concentration of half-maximal effect; nearly all actives have a fitted effect of over 55% in size
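Chicken DT40 Tdp1-/- cells complemented with human TDP1, 400 cells/well, exposed to compounds plus 20 nM camptothecin for at least 48 h at 37 C; viability read as ATP content by CellTiter-Glo luminescence.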
ELG1 DNA repair: blocks ELG1-dependent DNA repair in HEK293T cells. HEK293T ELG1-luciferase reporter, luminescence, 16 h; DNA damage induced by 5-fluorouridine. Potency, µM (series often up to 46.1 µM), without a hit: at the highest dose activity change, negative = inhibition, most hits filed as inhibitors. actives 2.3% (n = 330,000). AID 504467; note: potency is the fitted concentration of half-maximal effect; nearly all actives have a fitted effect of over 55% in size
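5-Fluorouridine DNA damage + compound/DMSO, 2,000 cells/well, 16 h, 37 °C/5% CO2. ONE-Glo, 30 min RT, luminescence. Readout = decrease in reporter signal.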
TDP1 inh: inhibitors of human tyrosyl-DNA phosphodiesterase TDP1 | actives 0.28% (n = 350,000) | recombinant TDP1, AlphaScreen DNA substrate cleavage | AID 485290 | Q9NUW8 | Potency, µM (series often up to 130 µM), for the others: top-dose activity change, negative = inhibition, most hits filed as inhibitors; note: potency is the fitted concentration of half-maximal effect; nearly all actives have a fitted effect of over 40% in size
Target sequence (Q9NUW8 whole entry, looked up): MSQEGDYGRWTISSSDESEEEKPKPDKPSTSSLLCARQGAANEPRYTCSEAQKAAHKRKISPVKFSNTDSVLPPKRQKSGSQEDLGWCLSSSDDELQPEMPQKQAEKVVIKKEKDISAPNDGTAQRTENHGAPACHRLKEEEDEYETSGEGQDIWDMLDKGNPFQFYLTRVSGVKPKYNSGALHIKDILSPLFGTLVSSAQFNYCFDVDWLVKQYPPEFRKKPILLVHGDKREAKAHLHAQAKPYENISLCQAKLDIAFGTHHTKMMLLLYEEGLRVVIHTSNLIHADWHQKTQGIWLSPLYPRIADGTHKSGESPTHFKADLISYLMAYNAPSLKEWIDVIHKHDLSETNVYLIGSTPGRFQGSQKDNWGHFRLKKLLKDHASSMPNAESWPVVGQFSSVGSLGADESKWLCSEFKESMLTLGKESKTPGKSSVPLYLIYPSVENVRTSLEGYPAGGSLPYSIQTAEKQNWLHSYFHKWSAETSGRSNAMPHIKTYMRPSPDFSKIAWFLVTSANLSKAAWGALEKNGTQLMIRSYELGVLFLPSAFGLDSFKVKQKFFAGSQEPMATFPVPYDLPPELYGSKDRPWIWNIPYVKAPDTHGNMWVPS
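AlphaScreen read-out: signal falls as enzyme removes the 3' tyrosine-FITC from a 5'-biotinylated DNA oligo (15 nM, 5 min, RT). Enzyme was E. coli-made recombinant Tdp1 at 1 nM, exposed to compound for 15 min beforehand; beads 10 ug/ml, 10 min.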
DT40 TDP1 no CPT: qHTS for Inhibitors of human tyrosyl-DNA phosphodiesterase 1 (TDP1): qHTS in cells in absence of CPT | Potency, µM (series often up to 46.2 µM), without a hit: top-dose activity change, negative = growth inhibition, hits mostly inhibitors | actives 15% (n = 420,000) | DT40 Tdp1-/- hTDP1 cells, no CPT, ATP luminescence, 48 h; note: potency is the fitted concentration of half-maximal effect; nearly all actives have a fitted effect of over 55% in size
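Chicken DT40 Tdp1-/- cells stably complemented with human TDP1 were seeded at 400 cells/well with DMSO in place of 20 nM camptothecin. After compound pinning, cells grew at least 48 hr at 37 °C; viability read by CellTiter-Glo luminescence.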
The depositor's hits bear a star; i = inactive; ? = inconclusive; / = not tested or not shown. Unless noted, calls come from the whole dose curve; as a rule, active = well fitted curve in the direction sought with a large enough effect; inconclusive = small, poorly fitted or top-dose-only effect, or another doubt; inactive = no such curve, though single readings can be large; an effect the other way counts as inactive or inconclusive. % is set by controls: 0 for no effect and ±100 for the full control effect.

SMILES	IL1B secr inh	Giardia kill	DT40 TDP1 CPT	ELG1 DNA repair	TDP1 inh	DT40 TDP1 no CPT
Cn1c(NCC2CCCCC2)nc2cc(-c3ccsc3)sc2c1=O	12	/	26µM*	/	/	?
Cc1ccc(NC(=O)COc2ccc(Br)cc2CO)cc1S(=O)(=O)N1CCOCC1	-29	-21	?	21µM*	2%	18µM*
O=C(Nc1ccccc1)c1cc(C2CCCCN2C(=O)c2ccccc2)on1 (stereo not given)	18	/	21µM*	/	/	?
CCC(=O)N1CCc2cc(S(=O)(=O)NC(C(=O)NCc3ccc(C)cc3)C(C)C)ccc21 (stereo not given)	0	-5	5%	20%	0%	-23%
O=S1(=O)CCN(C(CCO)c2cccc(C(F)(F)F)c2)CC1 (stereo not given)	6	11	9%	10%	3%	-1%
COc1ccc(-c2nnc(SCC(=O)NCCc3ccc(OC)c(OC)c3)nc2-c2ccc(OC)cc2)cc1	/	/	18µM*	/	/	18µM*
O=C(CSc1nnc(CNC(=O)c2ccc(F)cc2)o1)NCc1ccc2c(c1)OCO2	i	-17	-2%	-3%	4%	-13%
CCc1ccc(C(C)NC(=O)C2CCCO2)cc1 (stereo not given)	5	16	17%	-12%	3%	-12%
N#Cc1c(-c2ccccc2F)cc(C2CC2)nc1SCC(=O)c1cccs1	i	1	18µM*	-20%	-8%	18µM*
COC(=O)c1sc2nc(C)cc(C)c2c1N	-24	13	-24%	?	1%	-7%
Cc1ccc(C2=NN(C(=O)CN3C(=O)c4ccccc4S3(=O)=O)C(c3ccco3)C2)cc1 (stereo not given)	0	-6	13µM*	-5%	7%	?
CC(NC(=O)c1cc2ccccc2oc1=O)c1ccccc1 (stereo not given)	1	-1	0%	25%	2%	-25%
CC(=O)c1ccc(N2CCN(C(=O)/C=C/c3ccc(S(=O)(=O)NCc4ccco4)cc3)CC2)cc1	1	-10	21µM*	7.3µM*	5%	21µM*
CN(C)c1ccc(NC(=O)c2sc(SCC(=O)Nc3nccs3)nc2N)cc1	-22	-9	?	?	12%	16µM*
Cc1noc2ncnc(NCc3cccc(Cl)c3)c12	/	/	16µM*	/	3%	18µM*
COC(=O)c1ccc(C(C(=O)NC2CCCCC2)N(CCc2ccccc2)C(=O)Cc2cccs2)cc1 (stereo not given)	19	-9	5.2µM*	2%	-1%	6.5µM*
Cc1ccc(C(=O)COC(=O)CCCC(=O)Nc2cc(C(F)(F)F)ccc2Cl)cc1C	24	-26	?	-2%	5%	?
COc1ccc(C(=O)N/N=C/C(Br)=C/c2ccccc2)cc1	-58*	-7	13µM*	3%	2%	15µM*
Cc1nc2sc(-c3ccccc3)cc2c(=O)n1-n1cccc1	-63*	6	?	?	-5%	?
Cc1c2cnn(CC(=O)NCc3ccc(F)cc3)c(=O)c2c(C)n1Cc1ccccc1Cl	/	/	?	/	-8%	?
COc1cccc(/C=C/C(=O)OCC(=O)c2ccc(Br)cc2)c1	-19	/	3%	/	/	-6%
Cc1noc2ncnc(Sc3c(Cl)cccc3Cl)c12	-115*	3	18µM*	?	-2%	16µM*
Cc1ccc(/C=N/Nc2nnc(Cl)c3ccccc23)cc1	-62*	?	23µM*	?	9%	21µM*
O=C(CNC(=O)c1ccccc1)OC(C(=O)O)c1ccc(F)cc1 (stereo not given)	19	/	?	/	/	?
CCCN(C(=O)c1nn(-c2ccc(OC)cc2)c(=O)c2c1c1ccccc1n2C)c1ccc(CC)cc1	/	/	-17%	/	-5%	?
SMILES	IL1B secr inh	Giardia kill	DT40 TDP1 CPT	ELG1 DNA repair	TDP1 inh	DT40 TDP1 no CPT
N#C/C(=C\c1ccccc1)C(=O)NC1CC1	41	4	-16%	4%	/	5%
COc1ccccc1NC(=S)NCc1ccccc1	-2	5	-27%	-1%	/	-5%
CCc1nn(Cc2cccc(F)c2)c(=O)c2cc3cc(C)ccc3n12	/	/	?	/	-3%	?
COc1cccc(CNC(=O)c2cnn(-c3ncc4c(n3)-c3ccccc3CCC4)c2C)c1OC	/	/	?	/	/	-22%
COc1ccccc1N(C)C(=O)Cn1c(=O)oc2cc(S(=O)(=O)N3CCCC3)ccc21	/	/	?	/	0%	?
Cc1cc(-c2nnc3sc(C4CCCCC4)nn23)n[nH]1	-21	22	?	8%	2%	-20%
Cc1ccc([C@@H]2CC(=O)[C@@H]3CN(S(=O)(=O)c4ccc(C)cc4)[C@H](c4ccccc4)C[C@@H]3N2S(=O)(=O)c2ccc(C)cc2)cc1	-7	/	-16%	/	/	-18%
CC(/C=C/c1ccccc1)=N/NC(=O)Cn1nnc(N)n1	/	8	9%	-2%	3%	-3%
Oc1c(C(c2ccccc2)N2CCN(Cc3ccccc3)CC2)sc2nc(-c3ccco3)nn12 (stereo not given)	/	/	?	/	5%	?
C=C1/C(=C\C=C2/CCC[C@]3(C)[C@@H]([C@H](C)OCCC(C)(C)O)CC[C@@H]23)C[C@@H](O)C[C@@H]1O	/	/	15µM*	/	/	?
CCOC(=O)C1CCN(Cc2cnc(Oc3ccc(Cl)cc3C)s2)CC1	-3	2	4%	-2%	2%	-23%
O=C(COc1ccccc1C(=O)NCC1CCCO1)Nc1ccc(Br)cc1 (stereo not given)	-9	21	?	?	2%	-20%
Cc1c(C(=O)OCC2CCCCC2)[nH]c2c1C(=O)CC(c1ccc(Cl)cc1)C2 (stereo not given)	/	/	-13%	/	0%	-4%
Cc1cccc(C)c1OCC(O)CNS(=O)(=O)c1ccccc1C(=O)N1CCCCC1 (stereo not given)	12	-6	18µM*	16µM*	0%	21µM*
Cc1c(C(=O)Nc2ccncc2)sc2nc(-c3ccccc3)cn12	19	9	18µM*	13µM*	-13%	10µM*
COc1ccc(N2CCN(C(=O)c3cc(S(=O)(=O)N4CCCCCC4)cn3C)CC2)cc1	/	/	?	/	3%	?
